# Most compounds without a hit are left out; they make up all but 4% or so of the library.
# RAD52 anneal inh: inhibitors of human RAD52 DNA annealing; hit rate 0.46% among 360,000; inhibition, % at 18.7 µM; P43351; recombinant RAD52 DNA annealing, FRET fluorescence;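 active means every replicate showing at least 50% inhibition; inconclusive means mean inhibition at least 50% but not in every replicate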
# Target sequence (P43351 whole entry, looked up): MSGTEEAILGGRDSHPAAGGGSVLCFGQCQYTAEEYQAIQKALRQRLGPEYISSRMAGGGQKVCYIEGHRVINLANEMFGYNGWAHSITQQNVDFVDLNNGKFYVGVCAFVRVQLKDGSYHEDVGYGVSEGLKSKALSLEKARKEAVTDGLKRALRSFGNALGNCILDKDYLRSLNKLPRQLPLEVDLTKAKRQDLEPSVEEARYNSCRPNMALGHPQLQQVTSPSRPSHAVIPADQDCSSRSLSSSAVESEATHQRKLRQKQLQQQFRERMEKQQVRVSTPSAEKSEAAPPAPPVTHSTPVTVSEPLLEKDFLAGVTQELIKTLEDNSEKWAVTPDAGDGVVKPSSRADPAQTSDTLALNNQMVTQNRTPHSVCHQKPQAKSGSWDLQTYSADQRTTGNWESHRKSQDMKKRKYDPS
# FGF22 binding: binders of recombinant human FGF22 by thermal shift; Q9HCT0; SYPRO orange fluorescence; percent of sucrose octasulfate shift, DMSO zero; activity (Tm shift, normalised), % at 9.99 µM; hit rate 1.5% among 340,000;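 active means mean Tm shift, scaled 0 neutral to 100 positive control, at about 1.3% or above, every replicate too, limit read from the data; inconclusive means no clear call, values can overlap the other calls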
# Target sequence (Q9HCT0 whole entry, looked up): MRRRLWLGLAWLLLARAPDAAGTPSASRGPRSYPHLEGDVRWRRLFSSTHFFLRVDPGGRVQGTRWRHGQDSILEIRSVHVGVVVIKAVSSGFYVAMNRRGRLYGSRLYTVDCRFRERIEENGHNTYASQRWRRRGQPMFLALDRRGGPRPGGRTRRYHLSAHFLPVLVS
# DENV2 CPE: protects cells from dengue virus 2 cytopathic effect. hit rate 1.7% among 350,000. CPE inhibition, % at 9.99 µM. DENV2-infected cells, cytopathic effect rescue, plate reader. AID 651640; in the data active means CPE inhibition above about 20%, passing the limit was not always enough; inconclusive means no clear call, values can overlap the other calls; tested in BHK-21 cells;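 further: 0% = median of neutral control wells and 100% = median of positive control wells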
# MLL AF4-AF9 inh: inhibitors of human MLL-AF4/AF9 interaction; inhibition, % at 10 µM; hit rate 0.47% among 350,000; AlphaScreen, biotin-AF4 peptide binding to FLAG-AF9;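 active means every replicate reaching a set inhibition limit, whatever the replicate mean, cut at about 25% in these data; inconclusive means mean inhibition reaches that limit but some replicates miss it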;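 further: 0% = plate neutral control median and 100% = total signal loss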
# ERAP1 HTS inh: blocks human ERAP1 aminopeptidase activity; Q9NZ08; recombinant ERAP1, Leu-AMC fluorescence, 60 min; inhibition, % at 10.7 µM; hit rate 0.15% among 340,000; AID 652197;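 active means mean replicate inhibition of at least 30%, or all replicates individually reaching that 30% level; inactive means mean below 30% and not every replicate reaching it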;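 further: 0% = neutral control wells and 100% = L-leucinethiol positive control wells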
# Numbers without * were called inactive; u = inconclusive; x = not tested or not shown; ! = repeats disagree.
SMILES,RAD52 anneal inh,FGF22 binding,DENV2 CPE,MLL AF4-AF9 inh,ERAP1 HTS inh
COc1ccc(C(=O)NCCN2CCOCC2)c(OC)c1,-12,44*,10,-10,-5
Cc1noc(C)c1NC(=O)N(C)C[C@@H]1OCCCC[C@H](C)Oc2ccc(NS(=O)(=O)c3ccc(Cl)cc3)cc2C(=O)N([C@@H](C)CO)C[C@H]1C,-9,x,-6,-14,-4
COc1ccc(NC(=O)CSc2n[nH]c(-c3ccccc3)n2)cc1S(N)(=O)=O,-1,1,52*,3,1
Cc1noc(C)c1S(=O)(=O)Nc1ccc2c(c1)C(=O)N([C@@H](C)CO)C[C@@H](C)[C@H](CN(C)Cc1ccc(Oc3ccccc3)cc1)O2,10,0,-2,4,1
CCOc1ccc(NC(=O)CSc2nnc(-c3ccco3)n2N)cc1,-8,0,-2,0,2
C[C@@H]1CCCCO[C@H](CN(C)Cc2ccc3c(c2)OCO3)[C@@H](C)CN([C@H](C)CO)C(=O)c2cc(NC(=O)Nc3ccccc3)ccc2O1,26,0,-3,5,3
O=C(Cn1ccc([N+](=O)[O-])n1)NCC1CCCO1 (stereo not given),-5,0,27*,0,-1
COc1ccc(-c2ccc(C3[C@@H]4CN(Cc5cc(OC)cc(OC)c5)C[C@H]3N4)cc2)cc1 (stereo not given in full),66*,x,-4,12,0
CCOC(=O)C1(Cc2ccccc2)CCN(Cc2cccc(OC)c2O)CC1,-7,0,-7,5,0
CC(C)c1cn(CC[C@@H]2CC[C@H](NC(=O)c3cccc(F)c3)[C@@H](CO)O2)nn1,-7,0,2,-2,2
Cc1ccc(C=Nc2ccccc2C(N)=O)o1,-9,0,10,-9,-5
O=C(CSc1ccc2nnc(-c3ccccn3)n2n1)N1CCOCC1,-11,44*,-3,-1,x
CC[N+](C)(CC)CC(=O)OCC1C(C)C=C(C)CC1C (stereo not given),-4,0,-3,-5,106*
COc1ccc(CN(C)Cc2c(O)ccc3cc(Br)ccc23)cc1OC,-13,1.7*,-1,6,4
CC(C)C#Cc1ccc2c(c1)O[C@@H](CN(C)Cc1ccncc1)[C@H](C)CN([C@@H](C)CO)S2(=O)=O,x,0,2,x,x
COc1ccc2c3c(n(C)c2c1)[C@@H](CO)N(C(=O)Cc1ccccn1)CC31CN(Cc2ccccn2)C1,x,x,5,0,x
c1ccc(COc2ncnc3c2ncn3CCCNCc2cccs2)cc1,-22,43*,u,0,0
CN(CC(=O)O)S(=O)(=O)c1ccc2c(c1)n(C)c(=O)c(=O)n2C,1,44*,6,-6,1
O=C(NCCNC(=O)c1ccc(F)cc1)c1ccc(F)cc1,-11,0,-2,2,x
CCOC(=O)C1(CCOc2ccccc2)CCN(CCCn2cccn2)CC1,-9,43*,-4,2,0
COc1ccc(CCN(Cc2nc3ccccc3c(=O)[nH]2)C(=O)C2CC2)cc1,-16,43*,2,-2,5
CCN1C(Nc2ccccc2)=NC[C@@H]1CC(C)C,-10,0,22*,0,2
Cc1[nH][nH]c(=O)c1C=NCc1cccs1,-16,43,1,0,-1
CC(C)NC(=O)Nc1cccc2c1O[C@H](CN(C)C(=O)Nc1cccc3ccccc13)[C@@H](C)CN([C@H](C)CO)C2=O,10,0,-5,4,0
O=S(=O)(Cc1ccccc1)N1CC2(C1)[C@H](c1ccccc1)[C@@H](CO)N2CC1CCOCC1,-3,0,27*,-2,1
SMILES,RAD52 anneal inh,FGF22 binding,DENV2 CPE,MLL AF4-AF9 inh,ERAP1 HTS inh
CCOC(=O)c1cc2c(=O)n3ccccc3nc2n(Cc2ccco2)c1=NC(=O)c1ccccc1OC,-95,0,-2,-3,36*
C/C=C/c1cnc2c(c1)C(=O)N([C@H](C)CO)C[C@H](C)[C@H](CN(C)C(=O)NC1CCCC1)O2,-2,1,1,-1,4
C[C@H]1CN([C@@H](C)CO)C(=O)Cc2cc(NC(=O)Nc3ccc4c(c3)OCO4)ccc2O[C@H]1CN(C)C(=O)Nc1ccc(F)cc1,x,0,-6,x,x
C[C@H]1CN([C@@H](C)CO)C(=O)Cc2cc(NC(=O)Cc3ccccc3)ccc2O[C@@H]1CN(C)Cc1ccncc1,2,0,23*,-2,2
CCC(=O)N1CC2(CN(Cc3cccnc3)C2)c2c(n(C)c3cc(OC)ccc23)[C@H]1CO,5,0,-7,0,0
COc1ccc2c3c([nH]c2c1)[C@H](CO)N(CC1CC1)CC31CCN(Cc2ccccc2F)CC1,x,x,-34,16,x
Cc1nnc(SCC(=O)N2CCN(C(=O)c3ccco3)CC2)n1-c1ccccc1,-6,43*,0,-2,3
O=C(C[C@H]1CC[C@H](NC(=O)c2ccc3c(c2)OCO3)[C@@H](CO)O1)NCc1ccc(F)cc1,-7,-1,9,3,-3
COc1ccc(CN=C2NC(=O)CC(C(=O)Nc3ccc(Cl)cc3)S2)cc1 (stereo not given),-22,0,-11,-16,2
COc1ccc(SCCc2nnc(-c3ccccc3)o2)cc1,4,0,-4,-4,1
CO[C@H]1CN(C)C(=O)c2cc(NC(=O)CC(F)(F)F)ccc2OC[C@@H](C)N(C(=O)c2ccccc2F)C[C@H]1C,-98,0,-7,1,1
C[C@@H]1CN([C@@H](C)CO)C(=O)c2cc(C#C[C@@H](C)O)cnc2O[C@@H]1CN(C)C(=O)Cc1ccncc1,-19,0,7,-2,-1
CO[C@H]1CN(C)C(=O)c2cc(NC(=O)Nc3ccccc3)ccc2OC[C@H](C)N(C(C)=O)C[C@H]1C,3,0,66*,4,5
Cc1cc(C)cc(N(CC(=O)NC2CCCCCC2)S(=O)(=O)c2c(C)[nH]c(=O)[nH]c2=O)c1,-4,0,8,13,x
O=C(CC(F)(F)F)N1C[C@@H]2[C@H](c3ccccc31)[C@@H](CO)N2C(=O)c1cccnc1,-7,0,23*,-2,0
CCOC(=O)C1CCCN(C(=O)c2c(-c3ccccc3)noc2C)CC1 (stereo not given),-50,0,-2,0,3
C[C@H]1CCCCO[C@H](CN(C)Cc2ccc(C(=O)O)cc2)[C@@H](C)CN([C@@H](C)CO)C(=O)c2cc(NC(=O)c3ccncc3)ccc2O1,102*,0,0,-4,2
NC(=O)CC(NC(=O)Cc1cccc2ccccc12)c1ccc(N2CCC(N3CCCCC3)CC2)c([N+](=O)[O-])c1 (stereo not given),-6,0,23*,x,-1

# Screening data as filed in PubChem.
